# Test results as given in paper PMC4336329 (PLoS ONE, 2015).
# In all, about 310,000 compounds went through this assay and about 14,000 (4.5%) showed an effect of 50% or more. The effect is printed as a negative number. For the sample, strong results were picked, then their nearest neighbours and some compounds at random.
# Target: human ether-à-go-go-related gene (hERG) potassium channel (human, UniProt Q12809)
# Test: primary screen, population patch clamp on CHO cells stably expressing hERG; higher = less effect of the substance
# 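Also: peak tail current of the secondary pulse compared with the same well before compound.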
# Sequence of human ether-à-go-go-related gene (hERG) potassium channel (Q12809 whole entry, looked up): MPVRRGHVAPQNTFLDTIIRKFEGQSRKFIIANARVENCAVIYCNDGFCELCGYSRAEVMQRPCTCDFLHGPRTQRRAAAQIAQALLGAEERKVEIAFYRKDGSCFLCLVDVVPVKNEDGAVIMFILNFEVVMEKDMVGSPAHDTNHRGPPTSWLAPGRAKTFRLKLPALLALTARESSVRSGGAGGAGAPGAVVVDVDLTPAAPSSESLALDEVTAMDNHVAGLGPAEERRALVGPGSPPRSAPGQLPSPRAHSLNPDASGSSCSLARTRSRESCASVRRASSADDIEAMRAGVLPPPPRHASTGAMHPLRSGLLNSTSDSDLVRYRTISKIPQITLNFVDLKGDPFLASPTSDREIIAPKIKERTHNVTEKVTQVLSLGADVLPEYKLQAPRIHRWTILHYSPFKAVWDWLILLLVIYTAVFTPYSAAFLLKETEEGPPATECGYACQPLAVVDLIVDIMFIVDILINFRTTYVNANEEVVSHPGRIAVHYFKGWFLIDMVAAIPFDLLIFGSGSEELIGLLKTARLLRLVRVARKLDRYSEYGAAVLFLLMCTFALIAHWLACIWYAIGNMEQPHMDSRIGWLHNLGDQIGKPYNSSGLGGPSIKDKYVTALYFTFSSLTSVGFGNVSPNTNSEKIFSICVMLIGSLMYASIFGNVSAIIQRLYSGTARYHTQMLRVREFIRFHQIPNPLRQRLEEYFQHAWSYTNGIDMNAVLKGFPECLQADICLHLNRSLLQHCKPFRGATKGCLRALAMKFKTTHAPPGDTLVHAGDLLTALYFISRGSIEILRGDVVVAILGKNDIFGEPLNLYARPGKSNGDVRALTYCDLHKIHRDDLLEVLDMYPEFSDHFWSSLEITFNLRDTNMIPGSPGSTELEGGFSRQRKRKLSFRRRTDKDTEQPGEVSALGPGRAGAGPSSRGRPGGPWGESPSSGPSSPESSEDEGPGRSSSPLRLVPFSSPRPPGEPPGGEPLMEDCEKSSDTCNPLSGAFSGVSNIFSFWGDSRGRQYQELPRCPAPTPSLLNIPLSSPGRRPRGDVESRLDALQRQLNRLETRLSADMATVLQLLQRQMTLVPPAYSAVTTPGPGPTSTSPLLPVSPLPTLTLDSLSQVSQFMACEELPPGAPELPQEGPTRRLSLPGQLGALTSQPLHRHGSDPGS
row,SMILES,"hERG current change (%, negative = inhibition) at 10uM"
1,O=C(CCc1nc(-c2ccccc2F)no1)NCCN1CCOCC1,6.22%
2,CC1CCN(CCCNC(=O)CCNC(=O)Cn2cnc3ccccc3c2=O)CC1,20.5%
3,CCC(COC)NCc1cn(-c2ccc(OC)cc2)nc1-c1cccc(F)c1 (centres unmarked),-70.3%
4,Cc1cccc(-n2nnc(C(=O)NCc3ccco3)c2N)c1,-10.2%
5,COc1cc(CO)cc(-c2cc(CO)cc(OC)c2OC)c1OC,10.3%
6,COc1ccc(CNC(=O)c2cccc3c2C(=O)N(Cc2cccnc2)C3)cc1,-38.6%
7,CN1/C(=C\C(=S)NC(=O)c2cccc(Br)c2)C(C)(C)c2ccccc21,-7.85%
8,CCN1CCc2c(sc(NC(=O)COc3ccccc3)c2C(=O)OC)C1.Cl,-62.6%
9,CCOC(=O)C1CCCN(Cc2nc(Cc3cccc(F)c3)no2)C1 (centres unmarked),-6.6%
10,CCCn1nnc(NC(=O)c2ccc(OC)cc2)n1,2.42%
11,COC(=O)CN1C(=O)Nc2ccc(C)cc2C1c1ccccc1 (centres unmarked),14.3%
12,O=C(O)c1cn(-c2ccccc2)nc1-c1ccc(F)cc1,23.6%
13,Cc1ccc(N(CC2CO2)S(=O)(=O)c2ccc([N+](=O)[O-])cc2)cc1 (centres unmarked),-69.3%
14,CC1CCCCC1NC(=O)CCN1C(=O)C2C3C=CC(C3)C2C1=O (centres unmarked),13%
15,O=C(O)C(=O)O.O=S(=O)(c1ccc(Cl)cc1)N1CCN(Cc2ccncc2)CC1,-51.5%
16,COCCN(C/C=C/c1ccccc1)C/C=C/c1ccccc1,-69.4%
17,Cc1cc(C)cc(OCC(=O)Nc2cc(C)on2)c1,15.9%
18,COc1ccc(Nc2nc3[nH]c(=O)cc(O)c3s2)cc1,14.2%
19,Cc1ccc(OCCCC(=O)Nc2ccc(Br)cc2)cc1,17.2%
20,O=C(Nc1ccccc1C(=O)Nc1ccc2c(c1)OCO2)c1cccs1,3.6%
21,CSc1ncc(Cl)c(C(=O)Nc2ccccc2C)n1,6.48%

row,SMILES,"hERG current change (%, negative = inhibition) at 10uM"
1,CSc1ccc(CN(C)C(=O)C2CCN(C(=O)Nc3ccccc3)CC2)cc1,-67.4%
2,CC(C)c1ccc(Nc2nc(Cl)nc(Cl)n2)cc1,19.1%
3,CCOC(=O)C(CCCOc1ccccc1)C(=O)OCC,-14.3%
4,Cn1cnc2cc(NCc3ccccc3Cl)ccc21,-35%
5,COc1cc(Cl)c(CN2CCCC(CO)(Cc3ccccc3)C2)cc1OC (centres unmarked),-55.2%
6,COc1ccccc1CN1CCCC(C(=O)c2ccccc2SC)C1 (centres unmarked),-71.1%
7,CN(Cc1ccon1)Cc1cn[nH]c1-c1ccc(-c2ccccc2)cc1,-10.4%
8,CC(=O)Nc1cc(C(=O)N2CCC3(CC2)OCCO3)ccc1Sc1ccc(F)cc1,2.37%
9,Cl.c1ccc(NNC2=NCCCCC2)cc1,8.92%
10,O=C(c1cc(COc2ccc(F)cc2Cl)on1)N1CCSCC1,-4.58%
11,Cc1ccc2oc(=O)cc(CN3CCOCC3)c2c1,-8.53%
12,COc1cc(C(=O)NC(C)c2ccc3ccccc3c2)cc(Cl)c1O (centres unmarked),4.57%
13,CCOC(=O)N1CCN(c2c(N3CCN(c4cc(C)ccc4C)CC3)c(=O)c2=O)CC1,-15.1%
14,CC(C)c1ccccc1OCCNC(=O)c1cncc(Br)c1,-60.6%
15,Cc1cccc(NC(=O)CCc2ccc(S(=O)(=O)NC3CCCCC3)cc2)c1,14.4%
16,COc1ccc(-c2cc(C#N)nc(N3CCN(c4ccccc4)CC3)n2)cc1,3.41%
17,COc1cc2[nH]c(=O)n(Cc3ccc(C(=O)N4CCC(N5CCCCC5)CC4)cc3)c(=O)c2cc1OC,12.3%
18,Cc1ccc(/C=C/C(=O)OCC(=O)NCCN2C(=O)CSC2=O)cc1,-17.9%
19,O=C(CCNS(=O)(=O)c1ccc(Cl)cc1)N1CCOCC1,22.4%
20,CCCCNC(=O)C1CCN(C/C(C)=C/c2ccccc2)CC1.O=C(O)C(=O)O,-63%
21,COc1ccc(N2CCN(C(=O)c3ccc(CS(=O)Cc4ccc(C)cc4)o3)CC2)cc1 (centres unmarked),-18.3%

row,SMILES,"hERG current change (%, negative = inhibition) at 10uM"
1,Nc1nc(CSc2ccccn2)nc(Nc2ccccc2)n1,1.81%
2,CN1CCN(CCCOc2ccc(-c3ccccc3)cc2)CC1.Cl,-69.1%
3,CCOC(=O)c1cc2c(=O)n3ccccc3nc2n(Cc2ccco2)c1=NC(=O)c1ccccc1OCC,-50%
4,CC(CCN1C(Nc2ccccc2)=NC[C@@H]1C)c1ccccc1 (some centres unmarked),-52.4%
5,COc1cccc(CN2CCNC(=O)C2CC(=O)NCCCn2ccnc2)c1 (centres unmarked),37.2%
6,CCC(O)(CCN1CCCCC1)c1ccccc1 (centres unmarked),-5.84%
7,O=C(CNC(=O)c1ccco1)N/N=C/c1ccc(O)c([N+](=O)[O-])c1,29.1%
8,CCc1cc(=O)oc2cc(C)cc(OCC(=O)NCc3ccncc3)c12,-54.8%
9,O=C1C(Cl)=C(N2CCOCC2)C(=O)N1c1ccc(Br)cc1,14.8%
10,CCCn1c(SCC(=O)Nc2cccc(C(=O)OCC)c2)nnc1-c1ccoc1C,-2.61%
11,CCCCC(=Nc1ccc(N)cc1)C1=C(O)C(C(=O)OC)C(C)(C)CC1=O (centres unmarked),-1.62%
12,COc1ccccc1CNC1CCCc2ccccc21.O=C(O)C(=O)O (centres unmarked),-6.19%
13,O=C1S/C(=C\c2ccc(Cl)cc2)C(=O)N1CCn1cnnn1,-0.978%
14,COC(=O)c1cc(CSC(=N)N)ccc1OCCC(C)C.Cl,-3.46%
15,Cl.NC(N)=NC(N)=Nc1ccc(SC(F)(F)F)cc1,-21.3%
16,COc1ccc(N2CCN(Cc3nnnn3C3CCCCC3)CC2)cc1,6.34%
17,CC(C)(C)c1nnc(NC(=O)CCS(=O)(=O)c2ccccc2)s1,5.03%
18,CC(C)C[C@H](NC(=O)c1[nH]cnc1C(=O)N[C@@H](Cc1ccccc1)C(=O)OCc1ccccc1)C(=O)OCc1ccccc1,21.6%
19,COC(=O)c1ccc2c(C)c(C(C)(C)O)[nH]c2c1,10.3%
20,COc1cc2cc(CN(CCCN3CCOCC3)C(=O)Nc3ccc(F)cc3)c(=O)[nH]c2cc1OC,-33.2%
